Screening results deposited in PubChem by National Center for Advancing Translational Sciences (NCATS).
HCV inhibitor – inhibitors of hepatitis C virus infection | Potency, µM (highest dose often 41.8 µM), without a hit: at the top dose activity change, negative = inhibition, most hits filed as inhibitors | AID 651820 | 340,000 compounds, 3.4% hits | Huh7.5.1 HCVcc-Cre infection, luciferase reporter, 44 h; active means well fitted inhibition curve with a large enough effect; inconclusive means small, poorly fitted or top-dose-only effect, or another doubt; inactive means no such curve, though single readings can be large or run the other way
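Seed cells (1,000/well) for 4 h; treat with compound and infect with HCVcc-Cre, moi about 0.5. Incubate 44 h, then detect luciferase activity.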
VACV mCherry inh – vaccinia inhibition (mCherry reporter). Vaccinia virus mCherry reporter infection, fluorescence. Potency, µM (doses to about 36.5 µM), without a hit: at the top dose activity change, negative = inhibition, actives largely listed as inhibitors. 310,000 compounds, 0.63% hits. AID 720579; calls by dose curve; tested in A549 cells; further: nearly all actives have a fitted effect of over 35% in size
VACV Venus inh – inhibitors of vaccinia virus (Venus reporter). Vaccinia virus Venus reporter expression, fluorescence. Potency, µM (titrated, usually from 36.5 µM), inactives show top-dose activity change, negative = inhibition, most hits filed as inhibitors. 330,000 compounds, 0.46% hits. AID 720580; calls by dose curve; tested in A549 cells; further: nearly all actives have a fitted effect of over 30% in size
* hit, by the source's call; i = inactive; ? = inconclusive; . = no result shown; [ ] = remark or other dose. A selection: hits, their analogues and other compounds. The true share with any hit is near 3.3%. On the % scale 0 is the no-effect control and ±100 the full control effect; potency means the concentration at half of the fitted maximal effect.

SMILES	HCV inhibitor	VACV mCherry inh	VACV Venus inh
CCOc1ccc(-c2cc(C(=O)Nc3ccc(C)c(NS(C)(=O)=O)c3)[nH]n2)c(C)c1	.	11.2µM*	?
COc1cc(OC)c2ccc(=O)oc2c1C(CCN1CCOCC1)c1ccc2c(c1)OCO2 (stereo not given)	2.4%	i	-22.8%
COc1cccc(-c2c(NC(=O)c3ccco3)oc3ccc(Cl)cc3c2=O)c1	7.1%	-28.5%	-15.4%
COC(=O)C1=C(c2ccc(F)cc2F)C[C@@H]2CC[C@H]1N2C(=O)N1CCC(O)(c2ccc(Cl)cc2)CC1	?	i	?
COc1ccc(C2C(C#N)=C(N)OC3=C2C(=O)CC(C)(C)C3)cc1 (stereo not given)	11.7%	.	.
O=C(NCC1CCCO1)c1ccc2c(=O)n(Cc3ccc(Cl)cc3)c(=S)[nH]c2c1 (stereo not given)	10.0%	i	-0.2%
CN(C)CCNC(=O)c1sc2cccc(F)c2c1Cl	-7.9%	-16.8%	-11.6%
O=C(Cc1csc(Nc2nc(=S)[nH]c3ccccc23)n1)NCc1ccccc1Cl	11.2µM*	.	.
Cc1nnc(SCC(=O)N2CCN(C(=O)c3ccco3)CC2)n1C	13.5%	.	.
COc1ccc(C(CCN2CCCC2)c2c(OC)cc(OC)c3c(-c4ccccc4)cc(=O)oc23)cc1 (stereo not given)	-3.8%	-16.6%	?
O=C(NCCc1cccs1)C1CC(c2cccc(F)c2)=NO1 (stereo not given)	3.55µM*	i	-19.1%
COCCNc1nc(C)cc(-c2cc(-c3ccc(Cl)cc3)on2)n1	-11.6%	i	-18.2%
CCn1c(-c2cccnc2)nc2cc(NC(=O)COC)cc(C(=O)N3CC[C@@H]4CCCC[C@H]4C3)c21	.	-14.7%	-6.1%
O=C(Nc1ccc2nc(-c3ccccc3)oc2c1)c1ccco1	10µM*	-18.6%	-3.8%
CC(=O)Nc1ccc(C2C(=O)c3ccccc3C2=O)cc1	?	-7.9%	-4.4%
COc1ccc2nc(C)cc(Nc3ccc(C(=O)O)cc3)c2c1	6.2%	.	.
CCOC(=O)c1ccc(S(=O)(=O)N2CCC(C(=O)N3CCN(c4ccccc4OC)CC3)CC2)cc1	10µM*	?	?
O=C(NCCc1ccccc1)c1cccc2c1C(=O)N(C1CCCCC1)C2	-11.6%	-21.5%	-3.7%
COc1cc2nc(N3CCOCC3)nc(NC3CC3)c2cc1OC	.	-17.6%	-6.9%
COc1ccc(-c2nc(C#N)c(NCc3ccc(F)cc3)o2)cc1OC	3.55µM*	.	12.6µM*
Cc1cc(C)n(-c2nc3ccccc3[nH]c2=O)n1	19.9%	-12.3%	-14.8%
O=C(CCS(=O)(=O)c1ccccc1)N(CCCN1CCOCC1)c1nc2ccccc2s1	?	-14.1%	-25.5%
CCOc1ccc2cc(C#N)c(SCC(=O)OCc3ccccc3)nc2c1	.	i	-19.7%
Cc1cc(C(=O)COc2ccccc2C(N)=O)c(C)n1CC1CCCO1 (stereo not given)	1.78µM*	-11.1%	-17.0%
CCN1CCN(Cc2ccc(NC(=O)c3ccc(C)c(NC(=O)c4csc(-c5ccncc5)n4)c3)cc2C(F)(F)F)CC1	?	-8.0%	?
SMILES	HCV inhibitor	VACV mCherry inh	VACV Venus inh
COc1ccc2c(c1)[C@@]13CCCCC1[C@@H](C2)N(C)CC3 (stereo not given in full)	.	-19.2%	?
COCCn1c(SCC(=O)Nc2cc(C)on2)nnc1-c1c[nH]c2ccccc12	-7.1%	-14.9%	0.0%
Cc1ncc(-c2ccc(F)cc2)c(C2CCCN(Cc3cccc(O)c3)C2)n1 (stereo not given)	.	i	-13.7%
CN(CC(=O)Nc1cc(Cl)cc(Cl)c1)Cc1cccs1	?	-5.6%	-8.2%
O=C1N[C@@H](Cc2ccccc2)C(=O)N2CCC[C@@H]12	12.9%	i	-6.1%
COC(=O)c1ccccc1NC(=O)c1cc(CN2CCCC2)on1	.	-2.5%	-5.9%
CCc1ccccc1NC(=O)CNC(=O)c1cccc(S(=O)(=O)N2CCN(Cc3ccccc3)CC2)c1	10µM*	-6.1%	-21.1%
CN1C(=O)N(CC(=O)Nc2cccc(S(=O)(=O)N(C)c3ccccc3)c2)C(=O)C12CCCCC2	3.98µM*	-17.1%	-25.5%
O=C1N(Cc2cccc(C(F)(F)F)c2)c2ccccc2S(=O)(=O)N1c1cccc(Cl)c1	.	15.0%	9.4%
CC(=O)N1CCN(c2ccccc2NC(=O)COc2cc(C)cc(C)c2)CC1	?	-16.0%	-10.5%
COc1ccc(CN(Cc2ccccc2)C(=O)Nc2ccccc2)cc1COc1ccc(NC(C)=O)cc1	.	-23.3%	-18.6%
CCN1/C(=C/c2ccc3cccc(C)c3[n+]2CC)Sc2ccccc21	6.31µM*	.	.
CCN(CC)c1ccc(/C=C(\C#N)C(=O)NCc2ccccc2)cc1	25.1µM*	?	-14.4%
Cn1c(CCNC(=O)C2CC23CCN(C(=O)C2=CCCC2)CC3)nc2ccccc21 (stereo not given)	.	-4.6%	-0.1%
Cc1cccc(NC(=O)c2oc3ccc(S(=O)(=O)N4CCOCC4)cc3c2C)c1C	10µM*	.	.
CC(C)(C)c1ccc(Cn2cnc(-c3ccc([N+](=O)[O-])cc3)c2)cc1	?	-6.2%	-26.3%
c1ccc2nc(-c3ccc4c(c3)OCO4)ccc2c1	-9.3%	i	-0.9%
O=C(Nc1ccccc1F)c1ccc2c(Cl)c3c(nc2c1)CCC3	.	-1.7%	-8.2%
O=C(CSc1nc2c([nH]c3ccccc32)c(=O)n1-c1ccccc1)c1ccc(Cl)cc1	.	-19.5%	-15.8%
N#CC1=C(N)Oc2cc(N)ccc2C1c1ccccc1F (stereo not given)	?	-21.2%	-28.6%
Cc1cc(C)nc(-c2cccc3c2OC(CNC(=O)c2ccc(Cn4nc(C)cc4C)cc2)C3)n1 (stereo not given)	.	-4.7%	3.1%
CC(NNC(=S)N1CCCCCC1)c1ccc2ccccc2n1 (stereo not given)	.	5.62µM*	-24.9%
Cn1cncc1C(=O)c1ccccc1	9.6%	i	-12.6%
C[C@H](O)[C@@H]1C(=O)N2CCc3c([nH]c4ccccc34)[C@@H]2C[C@@H]1N(C)C(=O)Nc1cc(Cl)cc(Cl)c1	.	12.6µM*	?
CCCN1CCN(CCCNC(=O)c2ccc3nc(N4CCC(C)CC4)sc3c2)CC1	11.2µM*	i	-2.9%
SMILES	HCV inhibitor	VACV mCherry inh	VACV Venus inh
N#C/C(=C/c1ccc(Sc2nc3ccccc3[nH]2)o1)c1cccc(Br)c1	8.91µM*	20µM*	?
COc1cc(OC)c(NC(=O)Cn2c(=O)cc(C(F)(F)F)c3c(C)nn(C)c32)cc1Cl	.	-6.9%	-3.3%
CCCCN(CC)Cc1ccc(CNC(=O)Nc2ccc(OCC)cc2)o1	12.6µM*	.	.
C=CCNC(=S)Nc1c(C(=O)OC)[nH]c2cc(OC)ccc12	13.1%	.	.
CCN(CC)CCNC(=O)c1cc2c(s1)-c1ccccc1SC2	11.2µM*	.	.
O=C(O)[C@H](Cc1c[nH]c2ccccc12)Nc1ncccc1[N+](=O)[O-]	0.4%	i	-2.0%
CCOc1cccc(C(=O)Nc2ccc3oc(-c4cccnc4)nc3c2)c1	10µM*	-11.4%	-21.0%
COC(=O)c1c(NC(=O)COc2cc(C)c(Cl)c(C)c2)sc2c1CCCC2	.	-10.7%	-8.3%
O=C(Nc1ccc2nc(-c3cccs3)c(-c3cccs3)nc2c1)NC1CC1	25.1µM*	.	.
